A selection: hits, their analogues and other compounds. The true share with any hit is near 2.9%.
PAFAH1B3 inh – inhibitors of human PAFAH1B3. recombinant PAFAH1B3, FP-rhodamine probe, fluorescence polarization. hit rate 0.28% among 340,000. inhibition, % at 3.39 µM;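 active means inhibition above the screen-wide average of all tested compounds plus 3 SD, cut at about 25% in these data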
PAFAH2 FP inh – PAFAH2 (human) inhibition; recombinant PAFAH2, FP-rhodamine activity probe, fluorescence polarization; AID 492956; hit rate 0.99% among 340,000; inhibition, % at 3.39 µM; Q99487;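 active means inhibition above the mean over all tested compounds plus 3 SD, cut at about 30% in these data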;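 further: inhibitors block probe labeling of enzyme so polarization drops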
LYPLA2 inh – counter-screen for PME1 inhibitors: inhibitors of human LYPLA2; inhibition, % at 5.9 µM; hit rate 0.38% among 320,000; AID 2177; recombinant LYPLA2, FP-Rh probe fluorescence polarization; O95372;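 active means inhibition above the screen-wide mean plus 3 SD, limit set per campaign, cut at about 26% in these data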
LYPLA1 inh – LYPLA1 (human) inhibition in PME1 counter-screen. O75608. hit rate 0.16% among 320,000. inhibition, % at 5.9 µM. AID 2174. recombinant LYPLA1, FP-Rh probe fluorescence polarization;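 active means inhibition above the mean of all tested compounds plus 3 SD, set per campaign, cut at about 14% in these data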;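 further: inhibitors block serine hydrolase probe labeling of LYPLA1 so polarization falls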
Target sequence (O75608 whole entry, looked up): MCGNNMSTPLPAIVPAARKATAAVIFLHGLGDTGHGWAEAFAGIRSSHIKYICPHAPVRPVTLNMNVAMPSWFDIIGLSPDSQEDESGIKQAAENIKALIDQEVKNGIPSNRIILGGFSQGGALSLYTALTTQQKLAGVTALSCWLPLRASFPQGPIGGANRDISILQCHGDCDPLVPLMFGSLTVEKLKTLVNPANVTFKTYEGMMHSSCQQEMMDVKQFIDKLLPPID
PAFAH1B2 inh – PAFAH1B2 (human) inhibition. P68402. recombinant PAFAH1B2, FP-rhodamine activity probe, fluorescence polarization. inhibition, % at 3.39 µM. hit rate 1.2% among 340,000. AID 492953;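 active means inhibition above the mean of all tested compounds plus 3 SD, cut at about 24% in these data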
pPAFAH inh – pPAFAH (human) enzyme inhibition. recombinant pPAFAH, FP-rhodamine probe fluorescence polarization. inhibition, % at 3.39 µM. Q13093. hit rate 1.5% among 330,000;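 active means inhibition above the mean inhibition across the screen plus 3 SD, cut at about 25% in these data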;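 further: inhibitors block binding of the rhodamine activity-based probe so polarization drops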
PAFAH1B3 conf FP – confirmation of human PAFAH1B3 inhibitors; shares compounds with PAFAH1B3 inh; recombinant PAFAH1B3, FP-Rh activity-based probe, fluorescence polarization; inhibition, % at 3.39 µM; hit rate 30% among 390;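 active means average inhibition over triplicate runs above the hit cutoff set in the earlier primary screen, cut at about 25% in these data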
Large screens that a line does not name were inactive (follow-up assays come after a bar, where shown).

CC(C)(C)C(=O)Nc1cc(C(F)(F)F)ccc1N1CCOCC1	none
CCOC(=O)c1c(-c2ccccc2)oc2ccc(OC)cc12	none
CC(=O)NC(=S)NNC(=O)COc1ccc(Br)cc1	none (no result: LYPLA2 inh, LYPLA1 inh, pPAFAH inh)
O=[N+]([O-])c1ccc(O)c(-c2nn[nH]n2)c1	PAFAH1B3 inh 28 | PAFAH1B3 conf FP 26
Cc1cc(C)cc(CC2CC(=O)N(c3cc(C)ccc3C)C2=O)c1 (stereo unspecified)	none (no result: LYPLA2 inh, LYPLA1 inh, pPAFAH inh)
COc1cc(C(=O)N/N=C/c2cn(Cc3cccc(F)c3)c3ccccc23)ccc1O	PAFAH1B3 inh 34 (no result: LYPLA2 inh, LYPLA1 inh, pPAFAH inh) | PAFAH1B3 conf FP inactive
C[C@H](CO)N1C[C@H](C)[C@@H](CN(C)C(=O)Nc2ccc(C(F)(F)F)cc2)Oc2c(NC(=O)Cc3ccccc3)cccc2C1=O	none (no result: LYPLA2 inh, LYPLA1 inh)
Cc1[nH]c2ccccc2c1CCNC(=O)c1ccc2c(c1[N+](=O)[O-])C(=O)c1ccccc1C2=O	PAFAH1B3 inh 44 | PAFAH1B3 conf FP 67
CCOc1ccc2[nH]c(C(=O)N/N=C/c3ccc(OC)cc3)cc2c1	none (no result: LYPLA2 inh, LYPLA1 inh, pPAFAH inh)
COc1ccccc1N(/N=C1\Sc2ccccc2C1=O)C(C)=O	PAFAH1B3 inh 51 | PAFAH1B3 conf FP 54
O=C(c1ccc(Cn2ccc([N+](=O)[O-])n2)cc1)N1CCN(Cc2ccccc2)CC1	none
CCc1nnc(NC(=O)c2sc3nc4cc(C)ccc4cc3c2N)s1	PAFAH1B3 inh 27 | PAFAH1B3 conf FP inactive
COc1ncnc(OC)c1NC(=O)c1ccc(F)cc1	none
CC(C)(C)OC(=O)C[C@H]1C/C=C\C[C@@H](CC(=O)NCCO)C(=O)N2CCC[C@H]2COC1=O	none (no result: LYPLA2 inh, LYPLA1 inh)

Compound activity: PubChem, The Scripps Research Institute Molecular Screening Center
